Bioassay records deposited in PubChem by The Scripps Research Institute Molecular Screening Center.
TEAD-YAP block: TEAD-YAP interaction inhibition. HEK-TIYL cells, TEAD-Gal4/YAP UAS-luciferase luminescence. inhibition, % at 9.12 µM. 640,000 tested, 1.4% active; in the data active = inhibition above about 32%
FBW7 act: activators of human E3 ligase FBW7; Q969H0; AlphaScreen FBW7–phospho-cyclin E peptide binding, activator screen; normalized activity (activation), % at 26.1 µM; 650,000 tested, 0.13% active; in the data active = normalized activity above about 1.9%;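 also: purified mutant Fbw7 with reduced substrate affinity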
MITF primary: human MITF inhibition, primary screen; O75030; AlphaScreen MITF homodimerization, bead proximity signal; inhibition, % at 2.6 µM; 650,000 tested, 0.91% active; in the data active = inhibition above about 50%
Target sequence (O75030 whole entry, looked up): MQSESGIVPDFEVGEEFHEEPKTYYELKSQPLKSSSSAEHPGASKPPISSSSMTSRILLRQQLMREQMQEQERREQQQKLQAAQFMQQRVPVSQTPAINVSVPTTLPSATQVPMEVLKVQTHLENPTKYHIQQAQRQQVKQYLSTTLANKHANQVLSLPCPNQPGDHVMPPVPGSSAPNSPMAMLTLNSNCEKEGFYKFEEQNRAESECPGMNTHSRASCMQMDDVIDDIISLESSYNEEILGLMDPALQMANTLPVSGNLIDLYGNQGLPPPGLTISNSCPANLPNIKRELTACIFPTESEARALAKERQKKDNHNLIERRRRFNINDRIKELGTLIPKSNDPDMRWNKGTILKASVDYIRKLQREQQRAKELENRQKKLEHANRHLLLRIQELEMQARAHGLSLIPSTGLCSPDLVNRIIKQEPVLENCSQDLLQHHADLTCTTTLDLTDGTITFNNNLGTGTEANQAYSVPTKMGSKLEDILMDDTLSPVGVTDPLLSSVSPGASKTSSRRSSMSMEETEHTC
GPR151 activ: human GPR151 activation; 650,000 tested, 1% active; AID 1508602; activation, % at 11.2 µM; PathHunter beta-arrestin GPR151 cells, luminescence; Q8TDV0; in the data active = activation above about 4.9%
GPR151 conf act: confirmation of human GPR151 activators | 6,700 tested, under 10 active | GPR151 PathHunter beta-arrestin cells, luminescence, 90 min; % of EA-reagent control over plate median | shares compounds with GPR151 activ | activation, % at 11.2 µM;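 active = mean percent activation across replicates above the confirmation screen cutoff of 4.91%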
GPR119 ag: activates human GPR119 in a GPR151 counter-screen. shares compounds with GPR151 activ. GPR119 PathHunter beta-arrestin cells, luminescence, 90 min; 0 = compound-well median, 100 = enzyme-acceptor control. activation, % at 11.2 µM. 6,700 tested, 0.3% active. AID 1508611;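 active = mean percent activation in the counterscreen above 29.09%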;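 also: counterscreen on off-target GPR119 to flag nonselective hits from the GPR151 activator screen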
Large screens that a line does not name were inactive (follow-up assays come after a bar, where shown); ! = not confirmed by another sample. Hits are enriched below; roughly 3.4% of the tested compounds scored in any of these assays.

Cc1nc2nc(C(F)(F)F)[nH]n2c(=O)c1Cc1ccccc1	GPR151 activ 8.1 | GPR151 conf act inactive | GPR119 ag inactive
Cc1ccc(C)c(N2CCN(C(=O)CCc3nc(-c4ccccc4F)no3)CC2)c1	GPR151 activ 5.5 | GPR151 conf act inactive | GPR119 ag inactive
Nc1ccc(-c2nnn(CC(=O)Nc3ccc(C4CCCCC4)cc3)n2)cc1	GPR151 activ 8.1 | GPR151 conf act inactive | GPR119 ag inactive
COCCNc1c(-c2ccccc2)nc2ccc(C)cn12	none
COc1ccc(-c2noc(C(C)c3ccc([N+](=O)[O-])cc3)n2)cc1 (centres undefined)	GPR151 activ 5.1 | GPR151 conf act inactive | GPR119 ag inactive
N=c1cc2c(=O)[nH]c(=O)c3ccc4c(O)[nH]c(=O)c1c4c3-2	none
CCN1CCN(S(=O)(=O)c2c(C)c(C)cc(C)c2C)CC1	none
O=C(CSc1nnc(-c2ccc(Br)cc2)o1)NC1CCCC1	GPR151 activ 8.1 | GPR151 conf act inactive | GPR119 ag inactive
CS(=O)(=O)N(CC(=O)Nc1cccc(Cl)c1Cl)c1cccc(F)c1	GPR151 activ 5.3 | GPR151 conf act inactive | GPR119 ag inactive
CC1CCN(C(=O)C(c2ccccc2)c2ccccc2)CC1	none
Cc1cc2c([nH]c3ccccc32)c(N2CCOCC2)c1C	none
CC1CC(=O)c2cnc(N3CCN(Cc4ccccc4)CC3)nc2C1 (centres undefined)	none
O=S(=O)(c1ccc(Nc2nccc(-c3cncc(N4CCOCC4)c3)n2)cc1)N1CCOCC1	none
Cn1c(-c2ccccc2)cnc1NCc1ccc(F)cc1	none
CC(C)(C)NC(=O)C(c1ccccc1F)N(C(=O)c1csnn1)C1CCCCC1 (centres undefined)	none
CCCCCOC(=O)C1=C(C)NC2=C(C(=O)CC(C)(C)C2)C1c1cccc([N+](=O)[O-])c1 (centres undefined)	none
Cc1ccc(C)c(NC(=O)CCC(=O)Nc2cc(C)ccc2C)c1	none
COCCNC(=O)[C@@H]1C[C@H](NCc2ccccc2)CN1Cc1ccccc1Cl	GPR151 activ 8.5 | GPR151 conf act inactive | GPR119 ag inactive
COc1ccc(S(=O)(=O)NC(C)C(N)=O)cc1 (centres undefined)	GPR151 activ 6.0 | GPR151 conf act inactive | GPR119 ag inactive
CCCN1C(=O)C(C)(C)COc2ccc(NS(=O)(=O)c3ccc(OCC)c(C)c3)cc21	none
COc1nc2ccc(Br)cc2cc1[C@@H](c1ccccc1)[C@@](O)(CCN(C)C)c1cccc2ccccc12	GPR151 activ 7.5 (no result: TEAD-YAP block, FBW7 act, MITF primary) | GPR151 conf act inactive | GPR119 ag inactive
CCCOc1ccc(N2C(=O)CC(NCCC34CC5CC(CC(C5)C3)C4)C2=O)cc1 (centres undefined)	none
Cc1ccc(CC(=O)O/N=C(\N)Cc2cccc3ccccc23)cc1	GPR151 activ 5.5 | GPR151 conf act inactive | GPR119 ag inactive
O=C(N/N=C/c1ccccc1F)c1cccnc1	GPR151 activ 7.1 | GPR151 conf act inactive | GPR119 ag inactive
COC(=O)C(C(=O)Nc1cccc2ccccc12)C1CCCC1 (centres undefined)	none
CCOC1OC(=O)C(Cl)=C1Nc1ccccc1 (centres undefined)	none
CCOc1nc(NCCC2=CCCCC2)nc(OCC)n1	GPR151 activ 9.8 | GPR151 conf act inactive | GPR119 ag inactive
CCOc1ccc(C(NC(C)=O)c2cc(Cl)c3cccnc3c2O)cc1 (centres undefined)	none
O=C(NNC(=O)c1ccccc1F)c1ccc(Cl)nc1	GPR151 activ 4.9 | GPR151 conf act inactive | GPR119 ag inactive
CNc1nc(Nc2ccnc(Nc3cc(OC)c(Br)cc3OC)c2)c(C(=O)OC)s1	none
CCc1ccc2[nH]c3nc(N/N=C/c4cccc(O)c4)nnc3c2c1	GPR151 activ 6.7 | GPR151 conf act inactive | GPR119 ag inactive
OC[C@@H]1CCCN1c1ccnc2c(-c3cnn(Cc4ccccc4)c3)cnn12	none
COc1ccccc1NC(=O)c1ccc2c(c1)N(Cc1ccccc1)C(=O)C(C)(C)O2	none
Cc1ccc(C(=O)Nc2ccc(NC(=O)c3cccs3)cc2)cc1	none
CNC(=O)c1ccccc1Nc1cc(NCc2ccccc2)ncc1C(F)(F)F	none
CCOc1ccccc1N1CCN(S(=O)(=O)c2ccccc2[N+](=O)[O-])CC1	GPR151 activ 5.7 | GPR151 conf act inactive | GPR119 ag inactive
c1cncc(-c2noc(CCC3CCCC3)n2)c1	GPR151 activ 7.7 | GPR151 conf act inactive | GPR119 ag inactive
Cc1cc2oc(=O)cc(CN3C(=O)NC4(CCOc5ccccc54)C3=O)c2cc1Cl (centres undefined)	none
O=C(Nc1ccccc1)c1cccc(OCc2cccc(Cl)c2)c1	none
CC(NC(=O)CN(c1cc(C(F)(F)F)ccc1Cl)S(=O)(=O)c1ccccc1)c1ccccc1 (centres undefined)	none
c1nc(N2CCCCC2)c2sc3nc(N4CCOCC4)c4c(c3c2n1)CCCC4	GPR151 activ 6.2 | GPR151 conf act inactive | GPR119 ag inactive
Cc1ccc(NC(=O)CN(C)S(=O)(=O)c2ccc(Br)cc2)cc1Cl	GPR151 activ 9.5 | GPR151 conf act inactive | GPR119 ag inactive
Cc1ccc(CN2CCN(C/C=C/c3ccc(F)cc3)CC2CCO)o1 (centres undefined)	GPR151 activ 13 | GPR151 conf act inactive | GPR119 ag inactive
CC(C)N(CCNc1nc(Nc2ccccn2)nc2c1ncn2C1CCCCC1)C(C)C	GPR151 activ 6.4 | GPR151 conf act inactive | GPR119 ag inactive
C/C=C/c1ccc(OCCCCN2CC(C)OC(C)C2)c(OC)c1 (centres undefined)	none
Cn1nnnc1SCc1nnc(-c2ccccc2)o1	none
O=C(Cc1ccc([N+](=O)[O-])cc1)NNc1ccc([N+](=O)[O-])cc1	none
CC(C)=CCN1CCN(Cc2ccc3nonc3c2)CC1CCO (centres undefined)	GPR151 activ 5.4 | GPR151 conf act inactive | GPR119 ag inactive
CCOC(=O)c1[nH]c(C)c(C(=O)NCc2ccc(OC)cc2)c1C	none
CC1=NC2(CCN(S(C)(=O)=O)CC2)N=C1c1ccccc1	none
COc1ccc(CCNC(=O)c2ccnc(Nc3cc(OC)c(OC)c(OC)c3)c2)cc1	none
COC(=O)CN1C(=O)S/C(=C/c2ccco2)C1=O	GPR151 activ 7.0 | GPR151 conf act inactive | GPR119 ag inactive
Fc1cccc2sc(Nc3nc(-c4ccccn4)cs3)nc12	TEAD-YAP block 50, GPR151 activ 7.6 | GPR151 conf act inactive | GPR119 ag inactive
O=C1CSC(c2cccc([N+](=O)[O-])c2)N1Cc1ccccc1 (centres undefined)	GPR151 activ 10 | GPR151 conf act inactive | GPR119 ag inactive
COc1ccccc1/C=C/C(=O)NCc1ccco1	GPR151 activ 8.9 | GPR151 conf act inactive | GPR119 ag inactive
CCC(=O)Nc1ccc(C(=O)N2CCc3ccccc32)cc1	none
